Screens (PubChem BioAssay)
NPR1 antag: antagonists of human natriuretic peptide receptor Npr1; AID 1347048; 76,000 tested, 1.6% active; Potency, µM (titrated, usually from 46.3 µM), actives largely listed as inhibitors; HEK293 hNpr1 GloSensor cGMP, ANP-stimulated luminescence; calls by dose curve; note: nearly all actives have a fitted effect of over 60% in size
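Compound pre-incubated 30 min at room temperature on GloSensor-loaded HEK293 cells stably carrying hNpr1 and the pGS-40F cGMP biosensor. Stimulation uses hNppA at 0.1 nM final; luminescence is taken at baseline and 20 min post-agonist.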
HEK293 tox: cytotoxic compounds in HEK 293 cells | Potency, µM (highest dose often 115 µM), hits mostly inhibitors | AID 1345083 | HEK 293 viability, ATP luminescence (CellTiter-Glo), 48-72 h | 94,000 tested, 6.6% active; note: nearly all actives have a fitted effect of over 60% in size
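250 HEK 293 cells/well; compound by pintool; incubated 48 or 72 hr at 37 degree Celsius; CellTiter-Glo added, 10 min RT, luminescence imaged.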
NIH3T3 tox: NIH 3T3 cell cytotoxicity. NIH 3T3 viability, CellTiter-Glo ATP luminescence, 48-72 h. Potency, µM (titrated, usually from 96.7 µM), usual class: inhibitors. 94,000 tested, 4.3% active. AID 1345082; note: nearly all actives have a fitted effect of over 55% in size
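Cells were seeded at 400 per well, treated with pin-transferred compound, and kept 48 or 72 hr at 37 °C before CellTiter-Glo addition and luminescence imaging of cellular ATP.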
Luciferase inh: blocks purified firefly luciferase enzyme activity | Potency, µM (series often up to 115 µM), usual class: inhibitors | purified P. pyralis luciferase, luminescence, biochemical | AID 1347043 | P08659 | 76,000 tested, 2.5% active; note: nearly all actives have a fitted effect of over 65% in size
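Purified P. pyralis luciferase (10nM final) in 50mM Tris acetate pH 7.5, 10mM Mg acetate, 0.01% Tween-20, 0.05% BSA with 10uM D-luciferin and 10uM ATP. Compounds titrated qHTS. Luminescence imaged on CCD.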
GPT2 inhibitor: inhibitors of human GPT2 alanine aminotransferase; Recombinant GPT2, coupled pyruvate oxidase/HRP Amplex Red fluorescence; Potency, µM (titrated, usually from 57.7 µM), hits mostly inhibitors; 100,000 tested, 0.25% active; AID 1671188; note: nearly all actives have a fitted effect of over 60% in size
Target sequence (Q8TD30 whole entry, looked up): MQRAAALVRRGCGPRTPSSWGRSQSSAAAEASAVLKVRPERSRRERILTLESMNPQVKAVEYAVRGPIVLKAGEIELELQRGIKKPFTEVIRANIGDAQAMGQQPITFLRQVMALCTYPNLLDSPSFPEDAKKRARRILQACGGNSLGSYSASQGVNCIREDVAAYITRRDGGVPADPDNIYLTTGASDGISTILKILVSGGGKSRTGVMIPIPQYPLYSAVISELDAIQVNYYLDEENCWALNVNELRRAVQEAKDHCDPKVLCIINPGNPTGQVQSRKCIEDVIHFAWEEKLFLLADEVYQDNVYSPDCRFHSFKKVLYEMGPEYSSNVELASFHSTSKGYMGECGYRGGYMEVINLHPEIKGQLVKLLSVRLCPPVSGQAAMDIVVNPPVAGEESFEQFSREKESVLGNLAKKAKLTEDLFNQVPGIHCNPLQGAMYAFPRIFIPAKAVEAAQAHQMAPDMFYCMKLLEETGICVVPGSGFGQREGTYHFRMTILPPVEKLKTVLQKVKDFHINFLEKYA
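Fluorescence read-out: pyruvate from GPT2 turnover coupled to pyruvate oxidase, HRP and Amplex Red (0.2mM ThPP, 0.2U/mL PO and HRP, 50uM Amplex final). Substrates 250uM a-KG, 2mM L-alanine; enzyme 10ng/uL; 30 min RT.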
Large screens that a line does not name were inactive. Most compounds without a hit are left out; they make up all but 10% or so of the library. Unless noted, calls come from the whole dose curve; as a rule, active = well fitted curve in the direction sought with a large enough effect; inconclusive = small, poorly fitted or top-dose-only effect, or another doubt; inactive = no such curve, though single readings can be large; an effect the other way counts as inactive or inconclusive.

O=C(NCc1ccccc1)N1CC(Oc2cccc(-c3nc(-c4ccccc4)no3)c2)C1	HEK293 tox 18µM, NIH3T3 tox inconclusive
CCN1c2cc(C(=O)Nc3ccc(F)cc3)ccc2C(=O)N2CCCCCC21 (stereo unspecified)	HEK293 tox inconclusive, NIH3T3 tox inconclusive
COc1ccc(Nc2ccnc(N3CCN([S+](=O)([O-])c4cccs4)CC3)n2)cc1	HEK293 tox inconclusive, NIH3T3 tox inconclusive (no result: NPR1 antag, Luciferase inh)
COc1ccc(-c2ccc(C(=O)NCc3ccc4c(c3)OCO4)cc2)nn1	HEK293 tox inconclusive (no result: NPR1 antag, Luciferase inh, GPT2 inhibitor)
O=C(c1ccccc1F)N1CCCC(C(=O)N2CCC(N3Cc4cccn4C3=O)CC2)C1 (stereo unspecified)	HEK293 tox inconclusive (no result: NPR1 antag, Luciferase inh)
O=C1CC(c2ccccc2)N(C(=O)CNC(=O)c2n[nH]c3ccccc23)CCCCCN1 (stereo unspecified)	Luciferase inh 25µM
CC(=O)NC1(C)CCN(Cc2ccc(-c3ccccc3Oc3ccccc3)cc2)C1 (stereo unspecified)	HEK293 tox 56µM, NIH3T3 tox 40µM
Cn1ccc(C(=O)N2CCC3(CC2)OC(=O)N(Cc2ccccc2F)C3(C)c2ccccc2)n1 (stereo unspecified)	NIH3T3 tox inconclusive
COCCn1ccc2c(C3=CCOCC3)nc(-c3cccc(N[S+](C)(=O)[O-])c3)cc21	HEK293 tox inconclusive, NIH3T3 tox 35µM, GPT2 inhibitor inconclusive
O=C(COc1cccnc1)N[C@H]1CCOC[C@H]1C1CCOCC1	GPT2 inhibitor inconclusive
COCC1CN(C2CCC2)CC12CCN(C(=O)c1ccccc1Cl)CC2 (stereo unspecified)	HEK293 tox 79µM, NIH3T3 tox inconclusive
CC(C)(C)CN1CCOC[C@H]1c1ncc(-c2cccc(Cl)c2)[nH]1	HEK293 tox 100µM, NIH3T3 tox 89.1µM
O=c1c2nc(-c3ccccc3)ccc2ncn1Cc1ccccn1	NIH3T3 tox 79µM
CC(C)(C)C(=O)NC1CCN(C(=O)c2ccc(-c3cncnc3)cc2)CC1	none (no result: NPR1 antag, Luciferase inh)
COCCN1CCN(C[C@@H]2C=C(C)[C@H](Cc3nnc(-c4ccc(N(C)C)cc4)o3)C[C@H]2C(C)C)CC1	HEK293 tox 32µM, NIH3T3 tox inconclusive
COc1cccc(-c2cccc(CN3CCCC3C(=O)NC(C)C)c2)c1 (stereo unspecified)	HEK293 tox inconclusive, NIH3T3 tox inconclusive (no result: NPR1 antag, Luciferase inh)
O=C(c1ccco1)N1CCCn2cc(-c3ccc4c(c3)OCO4)nc21	HEK293 tox inconclusive
COc1ccc(Nc2ccnc(N3CCN(C(=O)c4ccccc4Cl)CC3)n2)cc1	HEK293 tox 39.8µM, NIH3T3 tox inconclusive (no result: NPR1 antag, Luciferase inh)
O=C(Cc1ccc(N(Cc2cccc(F)c2)C(=O)c2ccco2)cc1)Nc1ccccc1	HEK293 tox 45µM, NIH3T3 tox 35µM
CN(C)c1cccc(C(=O)N2CCC(c3n[nH]c(=O)n3-c3ccccc3)CC2)c1	Luciferase inh 32µM
CCCCN1C(=O)NC(c2ccc(OCC)cc2)C2=C1COC2=O (stereo unspecified)	none
O=C(CN1C(=O)NC(c2ccc(Cl)cc2)C2=C1COC2=O)Nc1cc(F)ccc1F (stereo unspecified)	HEK293 tox 44.7µM, NIH3T3 tox inconclusive
O=C(c1cccc(F)c1)N1CC(Oc2ccc(-c3nc(-c4ccccc4)no3)cc2)C1	HEK293 tox inconclusive
COc1ncc(-c2nc(-c3c(C)noc3C)cc3c2cc(C)n3CCN(C)C)cn1	HEK293 tox inconclusive, NIH3T3 tox inconclusive
Cc1ccc2nc(C3CCCN(Cc4cccc(-c5cccs5)c4)C3)[nH]c(=O)c2c1 (stereo unspecified)	NPR1 antag inconclusive, HEK293 tox inconclusive, NIH3T3 tox inconclusive
CC(C)CNC(=O)c1ccc2c(c1)C1(CCCN(CC3CC3)C1)CN2C (stereo unspecified)	HEK293 tox inconclusive
CN(c1cc(=O)c2ccnc(Nc3ccn(C)n3)c2o1)C1CCOCC1	NIH3T3 tox inconclusive
COc1ccc(-c2cc(N3CCC(NC(=O)c4cccc(C#N)c4)C3)n[nH]2)cc1 (stereo unspecified)	HEK293 tox 35µM, NIH3T3 tox inconclusive, GPT2 inhibitor inconclusive
O=C(c1ccccc1Cl)N1CCN(c2nccc(Nc3ccccc3F)n2)CC1	HEK293 tox inconclusive, NIH3T3 tox inconclusive (no result: NPR1 antag, Luciferase inh)
Fc1ccc(-c2cnc3n[nH]c(-c4ccccc4)c3n2)cc1	HEK293 tox inconclusive, NIH3T3 tox 28µM
COc1ccc(-c2cc(N3CCC(NC(=O)c4cccc(C)c4)C3)n[nH]2)cc1 (stereo unspecified)	HEK293 tox inconclusive, GPT2 inhibitor inconclusive
CN(C)C(=O)C1CCCN(c2nccc(Nc3ccccc3F)n2)C1 (stereo unspecified)	HEK293 tox inconclusive, NIH3T3 tox inconclusive (no result: NPR1 antag, Luciferase inh)
Cc1cc2cc(-c3c(C)noc3C)nc(NCC3CC3)c2o1	HEK293 tox inconclusive, NIH3T3 tox inconclusive
CCCC(=O)N1Cc2ccccc2CC2(CCN(Cc3ccncc3)C2)C1 (stereo unspecified)	none (no result: NPR1 antag, Luciferase inh)
CCOC(=O)CCNC(=O)N1CCC2(CC1)C(=O)N(C(C)C)C2c1ccccc1 (stereo unspecified)	none (no result: NPR1 antag, Luciferase inh)
Oc1cc(O)c2c(c1)O[C@H](c1ccc(O)c(O)c1)[C@H](O)C2	GPT2 inhibitor 28µM (no result: NPR1 antag, HEK293 tox, NIH3T3 tox, Luciferase inh)
CNC(=O)c1cccc(-c2cnc(Nc3cccc(C(F)(F)F)c3)c3c2CCO3)c1	NPR1 antag inconclusive, HEK293 tox 63.1µM, NIH3T3 tox 39.8µM, Luciferase inh inconclusive
COCCn1ccc2c(C3=CCOCC3)nc(-c3cccc4[nH]ccc34)cc21	HEK293 tox 28.2µM, NIH3T3 tox 50.1µM, GPT2 inhibitor inconclusive
CSc1cccc(NC(=O)Cn2c(-c3ccc(F)cc3)nc(C)c(CCO)c2=O)c1	HEK293 tox 31.6µM, NIH3T3 tox inconclusive
COc1ccc(-c2ccc3c(c2)C(=O)N2CC[C@H](NC(=O)CCC(=O)O)[C@H]2C(=O)N3)cc1	Luciferase inh inconclusive
Fc1ccc(-c2ccc3ncc(Nc4ccc5c(c4)OCO5)n3n2)cc1	HEK293 tox 79.4µM, NIH3T3 tox inconclusive, GPT2 inhibitor inconclusive
Cc1ncsc1C(=O)N1CC(COc2ccccc2)C2(C1)CN(c1ccccc1)C2 (stereo unspecified)	HEK293 tox 100µM, NIH3T3 tox inconclusive
Cc1ccccc1-c1[nH]nc2ncc(-c3cccnc3)nc12	HEK293 tox inconclusive, NIH3T3 tox inconclusive, GPT2 inhibitor inconclusive
CCN1C(=O)CCc2cc(NC(=O)c3ccc(F)cc3)ccc21	HEK293 tox 39.8µM, NIH3T3 tox inconclusive, Luciferase inh inconclusive
COc1ccc(NC(=O)N2CCC[C@H]2c2nc(-c3ccc(F)cc3)n[nH]2)c(OC)c1	none (no result: NPR1 antag, Luciferase inh)
